Data published in PubChem BioAssay (Tox21).
Inconclusive results are not listed. The source made the active and inactive calls. Unless noted, calls come from the whole dose curve; as a rule, active = well fitted curve in the direction sought with a large enough effect in the repeat runs; inconclusive = weak or mixed curves; inactive = no such curve, though single readings can be large; an effect the other way counts as inactive or inconclusive.

Legend:
[1] = qHTS assay to identify small molecule antagonists of the thyroid receptor (TR) signaling pathway (AID 743065); note: series mostly up to about 70 µM; nearly all actives have a fitted effect of over 55% in size
In short: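 GH3.TRE-Luc rat pituitary cells (two TREs driving luciferase) were dosed with compound, then stimulated with 1 nM T3 (final) for 23.5 h at 37 C. ONE-Glo luminescence was the read-out, with CellTiter-Fluor fluorescence as the cytotoxicity counter-screen.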

[2] = test system: thyroid hormone receptor (rat, GH3 cells); test: qHTS assay to identify small molecule agonists of the thyroid receptor (TR) signaling pathway (AID 743066; calls by dose curve)
[3] = target: Estrogen receptor (Homo sapiens) (UniProt P03372); test: qHTS assay to identify small molecule antagonists of the estrogen receptor alpha (ER-alpha) signaling pathway (AID 743069; active = well fitted curve in the direction sought with a large enough effect in the signal ratio in the repeat runs, not every such curve was filed as active; the % refers to the signal ratio)
Estrogen receptor (Homo sapiens), sequence (P03372 whole entry, looked up): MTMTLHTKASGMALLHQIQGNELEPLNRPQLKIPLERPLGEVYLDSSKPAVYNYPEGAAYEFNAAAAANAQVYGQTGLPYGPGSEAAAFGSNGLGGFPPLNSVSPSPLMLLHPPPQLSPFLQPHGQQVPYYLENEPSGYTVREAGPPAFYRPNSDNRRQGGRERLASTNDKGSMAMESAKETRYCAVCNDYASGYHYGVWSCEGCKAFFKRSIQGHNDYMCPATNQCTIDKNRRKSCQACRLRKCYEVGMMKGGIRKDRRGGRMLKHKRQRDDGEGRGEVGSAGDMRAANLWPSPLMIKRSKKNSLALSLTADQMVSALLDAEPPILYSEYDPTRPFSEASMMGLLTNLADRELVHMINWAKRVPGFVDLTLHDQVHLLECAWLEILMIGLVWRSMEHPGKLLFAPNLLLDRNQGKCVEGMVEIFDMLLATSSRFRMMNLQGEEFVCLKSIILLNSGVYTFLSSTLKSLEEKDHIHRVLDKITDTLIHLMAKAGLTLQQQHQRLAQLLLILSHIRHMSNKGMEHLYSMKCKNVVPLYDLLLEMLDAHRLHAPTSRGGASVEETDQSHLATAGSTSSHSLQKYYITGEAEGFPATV
In short: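 HEK293 ER-alpha-UAS-bla GripTite cells, held overnight in 2% charcoal-stripped FBS, 5,000 cells/well, preincubated 4 h, then compound plus 17beta-estradiol for 18 h at 37C. Beta-lactamase read by LiveBLAzer B/G FRET substrate, 2 h at room temperature.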

[4] = qHTS assay to identify small molecule antagonists of the estrogen receptor alpha (ER-alpha) signaling pathway - cell viability counter screen (AID 743074; calls by dose curve;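 note: HEK293 cells carrying ER-alpha-UAS-bla reporter stimulated with 17beta-estradiol; nearly all actives have a fitted effect of over 45% in size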; note: potency is the fitted concentration of half-maximal effect)
[5] = target: Estrogen receptor (Homo sapiens) (UniProt P03372); test: qHTS assay to identify small molecule agonists of the estrogen receptor alpha (ER-alpha) signaling pathway (AID 743075; calls by dose curve)
[6] = target: Estrogen receptor (Homo sapiens) (UniProt P03372); test: qHTS assay to identify small molecule agonists of the estrogen receptor alpha (ER-alpha) signaling pathway using the BG1 cell line (AID 743079); note: nearly all actives have a fitted effect of over 20% in size; note: potency is the fitted concentration of half-maximal effect
[7] = qHTS assay to identify small molecule antagonists of the estrogen receptor alpha (ER-alpha) signaling pathway using the BG1 cell line (AID 743080; calls by dose curve;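 note: BG1 cells stimulated with 17beta-estradiol alongside compound; nearly all actives have a fitted effect of over 25% in size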; note: potency is the fitted concentration of half-maximal effect)
In short: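 Seeding, 24 h rest, compound transfer from DMSO, 17beta-estradiol addition, 21.5 h incubation, CellTiter-Fluor (30 min, 37 C), then ONE-Glo (30 min, room temperature): this sequence was run on BG1-Luc-4E2 reporter cells.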

[8] = qHTS assay to identify small molecule antagonists of the estrogen receptor alpha (ER-alpha) signaling pathway using the BG1 cell line - cell viability counter screen (AID 743081);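 note: compound given together with 17beta-estradiol as the ER stimulus; series mostly up to about 70 µM; nearly all actives have a fitted effect of over 45% in size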
Aromatase (Homo sapiens) = Aromatase (Homo sapiens) (UniProt P11511); test: qHTS assay to identify aromatase inhibitors (AID 743083); note: nearly all actives have a fitted effect of over 55% in size; note: potency is the fitted concentration of half-maximal effect
Aromatase (Homo sapiens), sequence (P11511 whole entry, looked up): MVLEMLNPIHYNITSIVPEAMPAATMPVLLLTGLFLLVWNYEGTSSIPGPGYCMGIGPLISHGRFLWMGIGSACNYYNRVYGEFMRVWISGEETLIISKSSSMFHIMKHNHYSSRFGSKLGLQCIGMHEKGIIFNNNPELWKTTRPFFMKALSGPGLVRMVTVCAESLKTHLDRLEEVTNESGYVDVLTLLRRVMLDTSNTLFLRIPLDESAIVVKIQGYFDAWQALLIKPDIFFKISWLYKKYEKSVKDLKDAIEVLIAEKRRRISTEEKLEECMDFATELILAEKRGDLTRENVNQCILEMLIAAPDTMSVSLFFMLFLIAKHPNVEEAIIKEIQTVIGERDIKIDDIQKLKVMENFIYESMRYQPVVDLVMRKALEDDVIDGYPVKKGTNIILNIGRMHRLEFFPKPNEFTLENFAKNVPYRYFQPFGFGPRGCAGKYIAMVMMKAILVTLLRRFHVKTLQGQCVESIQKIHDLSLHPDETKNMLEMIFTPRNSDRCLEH

[9] = qHTS assay to identify aromatase inhibitors - cell viability counter screen (AID 743084);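 note: cells stimulated with testosterone during compound exposure; nearly all actives have a fitted effect of over 55% in size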
[10] = target: Aryl hydrocarbon receptor (Homo sapiens) (UniProt P35869); test: qHTS assay to identify small molecule that activate the aryl hydrocarbon receptor (AhR) signaling pathway (AID 743085);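 note: HG2L7.5c1 human HepG2 liver cells with stably integrated DRE-driven firefly reporter; series mostly up to about 70 µM; nearly all actives have a fitted effect of over 15% in size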
Aryl hydrocarbon receptor (Homo sapiens), sequence (P35869 whole entry, looked up): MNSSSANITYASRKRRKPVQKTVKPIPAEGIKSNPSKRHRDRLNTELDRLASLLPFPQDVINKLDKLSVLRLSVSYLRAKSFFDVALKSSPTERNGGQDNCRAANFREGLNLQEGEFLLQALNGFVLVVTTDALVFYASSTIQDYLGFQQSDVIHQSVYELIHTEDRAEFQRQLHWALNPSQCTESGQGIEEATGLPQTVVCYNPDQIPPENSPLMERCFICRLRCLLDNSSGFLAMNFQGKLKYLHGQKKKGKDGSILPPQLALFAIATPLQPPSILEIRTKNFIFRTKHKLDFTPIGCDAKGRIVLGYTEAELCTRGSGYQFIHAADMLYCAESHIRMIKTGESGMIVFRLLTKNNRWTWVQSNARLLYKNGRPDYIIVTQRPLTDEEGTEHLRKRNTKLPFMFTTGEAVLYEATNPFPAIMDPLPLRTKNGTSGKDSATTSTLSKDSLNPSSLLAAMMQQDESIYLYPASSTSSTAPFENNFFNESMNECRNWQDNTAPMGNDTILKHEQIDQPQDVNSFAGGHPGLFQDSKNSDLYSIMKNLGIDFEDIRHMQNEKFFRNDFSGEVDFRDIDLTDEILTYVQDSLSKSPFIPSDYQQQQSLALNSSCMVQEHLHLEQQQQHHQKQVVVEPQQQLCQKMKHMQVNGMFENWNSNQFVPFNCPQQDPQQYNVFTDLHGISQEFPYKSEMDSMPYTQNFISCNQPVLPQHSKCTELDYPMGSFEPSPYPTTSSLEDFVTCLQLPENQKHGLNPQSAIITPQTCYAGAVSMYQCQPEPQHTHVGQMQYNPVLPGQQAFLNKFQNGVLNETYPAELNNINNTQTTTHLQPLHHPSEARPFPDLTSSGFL
In short: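 HepG2 cells (HG2L7.5c1) stably carrying a firefly luciferase reporter driven by 20 dioxin responsive elements were exposed to compound for 24 h at 37C after a 5 h settling period; luminescence rise (ONE-Glo) indicated activation.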

[11] = qHTS assay to identify small molecule that activate the aryl hydrocarbon receptor (AhR) signaling pathway - cell viability counter screen (AID 743086); note: nearly all actives have a fitted effect of over 45% in size; note: potency is the fitted concentration of half-maximal effect
In short: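 HepG2-AhR-luc (HG2L7.5c1) cells, 4000/well, treated 24 h at 37 C with compound; viability measured as CellTiter-Fluor fluorescence after 30 min in the same wells as the luciferase read.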

[12] = target: Peroxisome proliferator-activated receptor gamma (Homo sapiens) (UniProt P37231); test: qHTS assay to identify small molecule agonists of the peroxisome proliferator-activated receptor gamma (PPARg) signaling pathway (AID 743094; active = well fitted activation curve with a large enough effect in the signal ratio in the repeat runs, not every such curve was filed as active; the % refers to the signal ratio; note: potency is the fitted concentration of half-maximal effect)
Peroxisome proliferator-activated receptor gamma (Homo sapiens), sequence (P37231 whole entry, looked up): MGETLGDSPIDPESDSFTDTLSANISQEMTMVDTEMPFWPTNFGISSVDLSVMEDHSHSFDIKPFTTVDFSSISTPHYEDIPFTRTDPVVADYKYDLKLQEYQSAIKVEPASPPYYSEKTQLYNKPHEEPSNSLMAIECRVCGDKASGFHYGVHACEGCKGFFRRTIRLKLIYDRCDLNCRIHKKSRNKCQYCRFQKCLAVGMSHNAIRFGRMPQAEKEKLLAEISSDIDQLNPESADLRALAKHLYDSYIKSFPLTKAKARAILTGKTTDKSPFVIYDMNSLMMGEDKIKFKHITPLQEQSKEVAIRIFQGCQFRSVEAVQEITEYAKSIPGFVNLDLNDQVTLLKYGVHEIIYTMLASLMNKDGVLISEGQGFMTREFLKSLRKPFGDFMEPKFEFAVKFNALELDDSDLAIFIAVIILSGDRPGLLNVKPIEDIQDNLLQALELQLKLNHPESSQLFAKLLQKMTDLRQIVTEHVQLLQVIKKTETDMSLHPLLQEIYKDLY
In short: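 Stably transfected HEK293H cells (GeneBLAzer PPARg UAS-bla) were incubated with test substances for 17 h at 37C after a 5 h pre-incubation; beta-lactamase activity was then detected by FRET substrate fluorescence.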

[13] = qHTS assay to identify small molecule antagonists of the thyroid receptor (TR) signaling pathway - cell viability counter screen (AID 743064); note: nearly all actives have a fitted effect of over 50% in size; note: potency is the fitted concentration of half-maximal effect
In short: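 GH3.TRE-Luc rat pituitary cells carrying a TRE-luciferase reporter were treated with compound plus 1 nM T3 (final) for 23.5 h at 37 °C. Viability was then read in the same wells by CellTiter-Fluor fluorescence after a further 30 min.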

[14] = target: Peroxisome proliferator-activated receptor gamma (Homo sapiens) (UniProt P37231); test: qHTS assay to identify small molecule antagonists of the peroxisome proliferator-activated receptor gamma (PPARg) signaling pathway (AID 743191; calls by dose curve; note: series mostly up to about 63 µM; nearly all actives have a fitted effect of over 30% in size)
In short: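 GeneBLAzer PPARg UAS-bla HEK293H cells, 5 h post-plating, exposed to compounds 17 h at 37C. LiveBLAzer B/G FRET substrate added for 1 h at room temperature; beta-lactamase reporter read by fluorescence intensity.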

[15] = qHTS assay for small molecule agonists of the antioxidant response element (ARE) signaling pathway - cell viability counter screen (AID 743203; calls by dose curve; note: nearly all actives have a fitted effect of over 55% in size; note: potency is the fitted concentration of half-maximal effect)
In short: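 Cells (ARE-bla HepG2, 2,000/well) receive DMSO-dissolved compounds after a 5 hrs rest. Plates incubate 16 hrs at 37C/5% CO2. CellTiter-Glo luminescence is then recorded after 30 min at room temperature.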

[16] = qHTS assay to identify small molecule agonists of the peroxisome proliferator-activated receptor delta (PPARd) signaling pathway - cell viability counter screen (AID 743211)
In short: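 PPARd-bla HEK293H cells (UAS-beta-lactamase reporter) were treated with compounds for 17 h at 37 C. Viability was then read in the same wells by CellTiter-Glo luminescence after 30 min at room temperature.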

[17] = target: Peroxisome proliferator-activated receptor delta (Homo sapiens) (UniProt Q03181); test: qHTS assay to identify small molecule agonists of the peroxisome proliferator-activated receptor delta (PPARd) signaling pathway (AID 743212; calls by dose curve)
Peroxisome proliferator-activated receptor delta (Homo sapiens), sequence (Q03181 whole entry, looked up): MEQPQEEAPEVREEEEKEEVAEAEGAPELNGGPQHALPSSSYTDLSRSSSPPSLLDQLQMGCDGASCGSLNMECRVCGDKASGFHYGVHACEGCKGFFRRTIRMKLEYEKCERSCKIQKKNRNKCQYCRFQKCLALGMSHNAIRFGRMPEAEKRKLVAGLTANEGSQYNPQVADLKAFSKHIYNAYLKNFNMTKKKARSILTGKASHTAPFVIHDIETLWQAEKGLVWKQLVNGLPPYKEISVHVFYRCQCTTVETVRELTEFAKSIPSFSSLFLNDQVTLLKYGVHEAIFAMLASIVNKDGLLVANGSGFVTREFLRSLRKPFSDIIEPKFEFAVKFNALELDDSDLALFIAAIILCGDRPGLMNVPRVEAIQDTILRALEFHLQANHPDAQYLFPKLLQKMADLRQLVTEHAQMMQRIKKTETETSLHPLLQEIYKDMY
In short: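 GeneBLAzer UAS-bla HEK293H cells carrying a PPARδ construct were exposed to compounds at 37 °C. Beta-lactamase activity was read by FRET fluorescence after 2 h at room temperature with LiveBLAzer B/G substrate.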

[18] = qHTS assay to identify small molecule antagonists of the peroxisome proliferator-activated receptor gamma (PPARg) signaling pathway - cell viability counter screen (AID 743194)
In short: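 Cytotoxicity counter screen in PPARg-bla HEK293H cells, same wells as reporter assay. Compounds plus 50 nM rosiglitazone (final) for 17 h at 37 C, then viability read by CellTiter-Glo luminescence.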

Measured: Potency

CC(C)(Oc1ccc(C2CCCc3ccccc32)cc1)C(=O)O (configuration not stated)
active: [6] 18.8 µM | [12] 2.39 µM
not listed: [13] | [14] | [15] | [16] | [17] | [18]
inactive: all other assays above

Cc1ncc(C[n+]2csc(CCOP(=O)(O)O)c2C)c(N)n1
inactive: [13] | [4] | [8] | Aromatase (Homo sapiens) | [9] | [10] | [11] | [12]

COc1cc(NS(C)(=O)=O)ccc1Nc1c2ccccc2nc2ccccc12
inactive: [4]
active: [13] 0.188 µM | Aromatase (Homo sapiens) 26.6 µM | [11] 13.3 µM | [12] 21.3 µM

CC(C)CCC[C@@H](C)[C@H]1CC[C@H]2[C@@H]3CC[C@@H]4C[C@H](O)CC[C@]4(C)[C@H]3CC[C@]12C
not listed: [10] | [13] | [14] | [15] | [16] | [17] | [18]
inactive: all other assays above

CCC(C)(C)c1ccc(CC(C)CN2C[C@@H](C)O[C@@H](C)C2)cc1 (some centres not stated)
inactive: [5] | [8] | [11] | [14] | [15] | [17]
active: [13] 11.9 µM | [7] 29.8 µM | [16] 26.6 µM

CN(Cc1ccccc1)Cc1ccccc1
not listed: [10] | [13] | [14] | [15] | [16] | [17] | [18]
inactive: all other assays above

CNC(=O)C[C@@H](N)C(=O)N[C@@H](C(=O)N[C@@H]1C(=O)N2[C@@H]1SC(C)(C)[C@@H]2C(=O)O)c1ccc(O)cc1
not listed: [1] | [2] | [14] | [15] | [16] | [17] | [18]
inactive: all other assays above

NCC[C@H](O)C(=O)N[C@@H]1C[C@H](N)[C@@H](O[C@H]2O[C@H](CN)CC[C@H]2N)[C@H](O)[C@H]1O[C@H]1O[C@H](CO)[C@@H](O)[C@H](N)[C@H]1O
inactive: [13] | [2] | [4] | [8] | Aromatase (Homo sapiens) | [9] | [10] | [11] | [12]

CCC(O)c1ccccc1 (configuration not stated)
inactive: [13] | [3] | [5] | [6] | [7] | [8] | Aromatase (Homo sapiens) | [9] | [11] | [12]

O=C(CCCCCCCCc1cccnc1)N1CCC(C=C(c2ccccc2)c2ccccc2)CC1
active: [13] 27.3 µM | [4] 43.6 µM | [18] 19.5 µM | [15] 15.4 µM | [16] 12.3 µM
inactive: [10] | [11]
